From ChEMBL document CHEMBL1961873, “Compounds: GSK PKIS; Assays: Nanosyn kinase panel” (2012) come the findings set out here.

Experiment [1] addresses Mitogen-activated protein kinase kinase kinase kinase 4 (Homo sapiens) (UniProt O95819). The following applies: at 1 µM.
For experiment [2], the target named is Dual specificity mitogen-activated protein kinase kinase 1 (Homo sapiens) (UniProt Q02750). The following applies: at 0.1 µM.
Experiment [3] shares this target. The note with it: at 1 µM.
Experiment [4] addresses Misshapen-like kinase 1 (Homo sapiens) (UniProt Q8N4C8). The following applies: at 0.1 µM.
Experiment [5] shares this target. The following applies: at 1 µM.
The target in experiment [6] is T1, Serine/threonine-protein kinase 4 (Homo sapiens) (UniProt Q13043).
T1 sequence (whole entry): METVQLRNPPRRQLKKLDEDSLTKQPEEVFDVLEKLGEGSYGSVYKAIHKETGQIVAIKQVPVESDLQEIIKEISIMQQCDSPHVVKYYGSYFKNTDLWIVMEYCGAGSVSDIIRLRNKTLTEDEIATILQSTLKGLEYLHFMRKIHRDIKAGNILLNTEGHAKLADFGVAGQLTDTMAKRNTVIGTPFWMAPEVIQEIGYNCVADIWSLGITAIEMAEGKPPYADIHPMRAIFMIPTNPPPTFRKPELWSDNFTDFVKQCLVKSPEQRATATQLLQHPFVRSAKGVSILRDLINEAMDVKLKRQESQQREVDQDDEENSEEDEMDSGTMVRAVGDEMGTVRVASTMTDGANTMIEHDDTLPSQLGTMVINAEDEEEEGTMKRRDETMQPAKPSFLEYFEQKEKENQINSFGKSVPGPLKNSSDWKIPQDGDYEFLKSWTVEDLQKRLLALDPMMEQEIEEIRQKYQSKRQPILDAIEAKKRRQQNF
The following applies: at 0.1 µM.

Experiment [7] deals with T1, Serine/threonine-protein kinase 4 (Homo sapiens). The note with it: at 1 µM.
Experiment [8] deals with T2, Serine/threonine-protein kinase 3 (Homo sapiens) (UniProt Q13188).
T2 sequence (whole entry): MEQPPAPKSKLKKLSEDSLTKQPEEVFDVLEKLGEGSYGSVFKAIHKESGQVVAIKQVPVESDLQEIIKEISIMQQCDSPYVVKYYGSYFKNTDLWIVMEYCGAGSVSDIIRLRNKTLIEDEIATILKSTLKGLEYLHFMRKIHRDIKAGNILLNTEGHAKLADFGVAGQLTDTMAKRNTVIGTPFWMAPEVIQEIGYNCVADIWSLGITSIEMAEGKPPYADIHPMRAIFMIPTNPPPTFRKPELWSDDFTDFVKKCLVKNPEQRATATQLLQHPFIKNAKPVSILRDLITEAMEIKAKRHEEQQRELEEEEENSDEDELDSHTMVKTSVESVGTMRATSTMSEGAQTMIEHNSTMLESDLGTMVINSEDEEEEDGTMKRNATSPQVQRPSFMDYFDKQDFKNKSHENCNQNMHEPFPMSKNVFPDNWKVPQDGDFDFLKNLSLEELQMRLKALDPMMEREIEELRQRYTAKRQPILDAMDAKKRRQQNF
The following applies: at 0.1 µM.

Experiment [9] has as its target T2, Serine/threonine-protein kinase 3 (Homo sapiens). The following applies: at 1 µM.
The target of experiment [10] is Serine/threonine-protein kinase 26 (Homo sapiens) (UniProt Q9P289). The following applies: at 0.1 µM.
Experiment [11] has the same target. The following applies: at 1 µM.
In experiment [12] the target is Serine/threonine-protein kinase PAK 1 (Homo sapiens) (UniProt Q13153). The following applies: at 0.1 µM.
Serine/threonine-protein kinase PAK 1 (Homo sapiens), sequence (Q13153 whole entry): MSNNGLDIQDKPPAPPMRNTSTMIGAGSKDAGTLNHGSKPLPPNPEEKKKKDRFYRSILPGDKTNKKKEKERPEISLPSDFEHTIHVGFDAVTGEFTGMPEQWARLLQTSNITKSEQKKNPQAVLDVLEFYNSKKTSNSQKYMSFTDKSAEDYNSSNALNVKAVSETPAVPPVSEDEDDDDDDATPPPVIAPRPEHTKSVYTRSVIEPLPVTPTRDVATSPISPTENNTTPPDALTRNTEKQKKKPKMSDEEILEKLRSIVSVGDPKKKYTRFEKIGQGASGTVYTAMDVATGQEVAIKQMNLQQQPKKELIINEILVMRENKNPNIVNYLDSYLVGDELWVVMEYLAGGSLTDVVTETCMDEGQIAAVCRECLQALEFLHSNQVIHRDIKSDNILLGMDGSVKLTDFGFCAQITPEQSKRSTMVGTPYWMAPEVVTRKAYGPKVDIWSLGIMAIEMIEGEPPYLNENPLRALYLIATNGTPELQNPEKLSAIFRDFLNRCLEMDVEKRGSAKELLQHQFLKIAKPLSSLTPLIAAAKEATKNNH
For experiment [13] the target is unchanged. The following applies: at 1 µM.
In experiment [14] the target is Serine/threonine-protein kinase PAK 2 (Homo sapiens) (UniProt Q13177). The following applies: at 0.1 µM.
Serine/threonine-protein kinase PAK 2 (Homo sapiens), sequence (Q13177 whole entry): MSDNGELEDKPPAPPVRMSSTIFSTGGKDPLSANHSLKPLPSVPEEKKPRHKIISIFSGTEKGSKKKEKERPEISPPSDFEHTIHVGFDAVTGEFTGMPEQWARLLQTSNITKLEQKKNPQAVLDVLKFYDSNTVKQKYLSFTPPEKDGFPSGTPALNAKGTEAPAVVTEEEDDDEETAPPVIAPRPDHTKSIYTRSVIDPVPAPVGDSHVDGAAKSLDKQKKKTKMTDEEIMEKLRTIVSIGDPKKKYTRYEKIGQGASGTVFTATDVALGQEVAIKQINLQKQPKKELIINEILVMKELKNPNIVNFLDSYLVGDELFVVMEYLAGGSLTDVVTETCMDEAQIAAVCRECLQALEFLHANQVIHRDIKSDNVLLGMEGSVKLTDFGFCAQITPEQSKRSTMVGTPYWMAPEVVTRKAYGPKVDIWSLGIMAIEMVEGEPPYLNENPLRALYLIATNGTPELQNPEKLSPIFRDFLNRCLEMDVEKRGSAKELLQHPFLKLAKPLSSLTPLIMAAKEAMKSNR
Experiment [15] shares this target. The note with it: at 1 µM.
Experiment [16] addresses Serine/threonine-protein kinase PAK 3 (Homo sapiens) (UniProt O75914). The following applies: at 0.1 µM.
Experiment [17] has the same target. The following applies: at 1 µM.
The target in experiment [18] is Serine/threonine-protein kinase PAK 5 (Homo sapiens) (UniProt Q9P286). The following applies: at 0.1 µM.
Serine/threonine-protein kinase PAK 5 (Homo sapiens), sequence (Q9P286 whole entry, looked up): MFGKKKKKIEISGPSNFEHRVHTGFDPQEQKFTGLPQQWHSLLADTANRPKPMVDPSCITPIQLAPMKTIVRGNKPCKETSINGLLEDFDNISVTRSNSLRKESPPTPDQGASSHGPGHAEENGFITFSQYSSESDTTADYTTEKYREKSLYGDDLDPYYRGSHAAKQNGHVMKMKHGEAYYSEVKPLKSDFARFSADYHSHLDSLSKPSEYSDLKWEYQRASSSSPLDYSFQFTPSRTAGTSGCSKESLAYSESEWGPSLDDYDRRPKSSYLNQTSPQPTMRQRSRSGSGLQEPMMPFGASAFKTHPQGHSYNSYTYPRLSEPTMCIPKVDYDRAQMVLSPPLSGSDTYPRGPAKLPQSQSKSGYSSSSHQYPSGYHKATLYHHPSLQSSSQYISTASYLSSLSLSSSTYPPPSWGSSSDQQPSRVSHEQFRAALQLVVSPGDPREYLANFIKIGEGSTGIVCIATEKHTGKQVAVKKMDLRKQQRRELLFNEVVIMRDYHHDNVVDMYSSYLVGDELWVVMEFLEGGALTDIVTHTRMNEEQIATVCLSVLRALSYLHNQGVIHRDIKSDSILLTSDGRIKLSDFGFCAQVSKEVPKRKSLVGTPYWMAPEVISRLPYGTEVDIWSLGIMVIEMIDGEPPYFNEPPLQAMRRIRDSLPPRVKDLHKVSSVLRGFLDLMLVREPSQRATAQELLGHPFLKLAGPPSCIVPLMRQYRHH
Experiment [19] has the same target. The following applies: at 1 µM.
Experiment [20] has as its target Serine/threonine-protein kinase PAK 6 (Homo sapiens) (UniProt Q9NQU5). The following applies: at 0.1 µM.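 Also: mean PAK6 inhibition reported from the GSK PKIS screen.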

Serine/threonine-protein kinase PAK 6 (Homo sapiens), sequence (Q9NQU5 whole entry, looked up): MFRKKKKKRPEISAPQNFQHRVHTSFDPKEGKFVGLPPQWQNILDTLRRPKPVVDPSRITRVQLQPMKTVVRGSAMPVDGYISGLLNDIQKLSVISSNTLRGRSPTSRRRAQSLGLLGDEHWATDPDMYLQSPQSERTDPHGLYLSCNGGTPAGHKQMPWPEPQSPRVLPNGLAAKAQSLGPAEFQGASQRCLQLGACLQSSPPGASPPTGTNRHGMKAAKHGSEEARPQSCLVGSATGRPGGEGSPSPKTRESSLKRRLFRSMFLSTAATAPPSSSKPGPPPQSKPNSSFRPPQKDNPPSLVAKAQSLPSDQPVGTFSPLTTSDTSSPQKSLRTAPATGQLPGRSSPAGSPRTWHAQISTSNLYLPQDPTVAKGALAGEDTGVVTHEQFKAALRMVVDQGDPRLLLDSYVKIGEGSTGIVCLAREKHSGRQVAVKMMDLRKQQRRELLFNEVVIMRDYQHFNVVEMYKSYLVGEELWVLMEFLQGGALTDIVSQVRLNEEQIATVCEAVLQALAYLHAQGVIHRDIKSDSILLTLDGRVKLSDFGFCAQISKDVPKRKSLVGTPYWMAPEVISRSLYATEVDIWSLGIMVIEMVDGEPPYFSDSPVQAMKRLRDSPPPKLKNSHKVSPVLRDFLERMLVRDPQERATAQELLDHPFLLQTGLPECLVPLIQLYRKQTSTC
Mitogen-activated protein kinase kinase kinase kinase 4 (Homo sapiens), sequence (O95819 2-1239 limits assumed): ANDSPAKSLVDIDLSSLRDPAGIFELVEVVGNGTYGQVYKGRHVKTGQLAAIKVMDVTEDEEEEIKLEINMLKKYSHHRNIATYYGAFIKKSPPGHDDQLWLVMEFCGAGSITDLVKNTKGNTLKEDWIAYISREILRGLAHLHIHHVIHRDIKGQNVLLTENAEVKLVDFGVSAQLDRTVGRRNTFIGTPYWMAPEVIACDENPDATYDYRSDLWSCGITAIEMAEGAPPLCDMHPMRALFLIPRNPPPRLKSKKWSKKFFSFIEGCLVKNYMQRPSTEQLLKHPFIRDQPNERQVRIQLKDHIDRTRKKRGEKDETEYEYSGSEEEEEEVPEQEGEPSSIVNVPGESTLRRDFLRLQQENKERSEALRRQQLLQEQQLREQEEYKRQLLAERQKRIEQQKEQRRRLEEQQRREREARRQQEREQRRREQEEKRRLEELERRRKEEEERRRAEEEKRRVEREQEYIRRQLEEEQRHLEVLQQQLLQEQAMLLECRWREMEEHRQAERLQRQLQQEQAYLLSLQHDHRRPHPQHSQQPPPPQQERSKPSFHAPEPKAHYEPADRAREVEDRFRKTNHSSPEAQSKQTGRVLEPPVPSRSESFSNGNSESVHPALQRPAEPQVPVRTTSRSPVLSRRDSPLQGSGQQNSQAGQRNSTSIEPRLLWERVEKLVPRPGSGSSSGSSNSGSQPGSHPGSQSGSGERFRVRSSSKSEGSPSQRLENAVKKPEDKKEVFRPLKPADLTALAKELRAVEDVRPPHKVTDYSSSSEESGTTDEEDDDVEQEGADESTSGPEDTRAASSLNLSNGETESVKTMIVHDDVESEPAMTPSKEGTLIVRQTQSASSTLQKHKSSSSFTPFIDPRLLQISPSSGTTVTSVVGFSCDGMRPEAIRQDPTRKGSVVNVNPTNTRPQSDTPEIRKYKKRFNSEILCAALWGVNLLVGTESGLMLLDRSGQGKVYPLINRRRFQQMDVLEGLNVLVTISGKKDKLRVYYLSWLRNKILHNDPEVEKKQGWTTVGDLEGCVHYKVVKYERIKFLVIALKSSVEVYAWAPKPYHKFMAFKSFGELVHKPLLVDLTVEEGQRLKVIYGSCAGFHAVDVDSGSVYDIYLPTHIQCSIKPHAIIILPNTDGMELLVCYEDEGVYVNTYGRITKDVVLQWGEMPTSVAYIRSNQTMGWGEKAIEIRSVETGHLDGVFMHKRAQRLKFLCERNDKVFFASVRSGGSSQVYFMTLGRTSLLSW
Dual specificity mitogen-activated protein kinase kinase 1 (Homo sapiens), sequence (Q02750 whole entry): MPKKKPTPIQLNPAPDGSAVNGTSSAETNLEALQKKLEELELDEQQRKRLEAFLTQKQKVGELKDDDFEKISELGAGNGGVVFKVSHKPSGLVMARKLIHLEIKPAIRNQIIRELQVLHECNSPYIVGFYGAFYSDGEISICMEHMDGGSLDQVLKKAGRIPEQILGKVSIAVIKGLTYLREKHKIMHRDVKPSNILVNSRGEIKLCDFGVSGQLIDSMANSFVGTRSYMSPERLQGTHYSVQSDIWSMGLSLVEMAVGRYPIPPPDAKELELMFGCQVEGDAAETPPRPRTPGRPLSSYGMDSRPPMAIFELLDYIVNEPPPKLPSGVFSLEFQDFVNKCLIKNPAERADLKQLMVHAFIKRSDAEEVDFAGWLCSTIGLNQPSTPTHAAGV
Serine/threonine-protein kinase PAK 3 (Homo sapiens), sequence (O75914 whole entry, looked up): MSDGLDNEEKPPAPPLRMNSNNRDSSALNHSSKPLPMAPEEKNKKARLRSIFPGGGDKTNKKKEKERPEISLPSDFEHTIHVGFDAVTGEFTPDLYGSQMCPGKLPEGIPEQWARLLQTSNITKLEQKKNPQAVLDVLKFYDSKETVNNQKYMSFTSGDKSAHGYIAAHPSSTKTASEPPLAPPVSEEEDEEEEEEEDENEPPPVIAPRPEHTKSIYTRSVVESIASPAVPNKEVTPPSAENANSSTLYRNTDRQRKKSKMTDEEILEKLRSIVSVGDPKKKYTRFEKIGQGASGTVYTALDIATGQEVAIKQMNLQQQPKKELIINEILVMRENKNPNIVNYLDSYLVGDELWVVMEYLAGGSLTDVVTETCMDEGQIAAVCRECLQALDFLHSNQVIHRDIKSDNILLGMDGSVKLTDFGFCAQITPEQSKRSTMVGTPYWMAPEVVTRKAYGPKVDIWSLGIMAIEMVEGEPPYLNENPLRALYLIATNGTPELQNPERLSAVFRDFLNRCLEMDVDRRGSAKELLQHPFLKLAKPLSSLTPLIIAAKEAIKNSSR

For the molecule `O=C(NCC1CC1)c1ccc(-c2cccc(C(=O)NC3CC3)c2)cc1`, the inhibition is 2.03% in experiment [1]; 3.01% in experiment [2]; 1.66% in experiment [3]; 2.89% in experiment [4]; -1.8% in [5]; 4.49% in [6]. In addition, the inhibition in experiment [7] was 5.3%; in experiment [8] it was 4.78%; in experiment [9], 3.31%; in [10], -2.14%; in experiment [11], -6.13%; in [12], 1.6%. Besides, the inhibition turned out to be 3.71% in experiment [13]; 2.76% in [14]; 1.58% in experiment [15]; 2.9% in experiment [16]; 2.97% in experiment [17]; 9.42% in [18]. In addition, the figures for the inhibition in experiment [19] and in [20] were 6.07% and -1.35%, respectively.
For the molecule `CNC(=O)c1cncc(/C=C/c2c(C)cccc2C)c1`, the inhibition in [1] was 7.57%; in experiment [2], -0.07%; in experiment [3], 0.41%; in [4] it was 1.75%; in experiment [5] it was 3.59%; in [6], 2.23%. The inhibition was found to be 3.51% in experiment [7]; 2.27% in [8]; 2.73% in experiment [9]; 0.91% in experiment [10]; 2.22% in experiment [11]; 0.04% in experiment [12]. Moreover, the inhibition in [13] is 3.72%; in experiment [14], 1.52%; in experiment [15] it was -0.05%; in [16], -0.14%; in experiment [17], 0.85%; in experiment [18], 7.14%. Further, in experiment [19], the inhibition was found to be 2.41%.
For `COc1cc2ncn(-c3cc(OCc4ccccc4C(F)(F)F)c(C(C)=O)s3)c2cc1OC`, the inhibition is 8.16% in experiment [1]; 3.88% in experiment [2]; 3.7% in experiment [3]; 5% in experiment [4]; 8.55% in experiment [5]; 3.51% in [6]. The inhibition in [7] is 3.86%; in experiment [8], 3.42%; in experiment [9], 7.42%; in [10], -0.47%; in experiment [11], -1.77%; in [12], 5.43%. Moreover, the inhibition in experiment [13] was 4.68%; in [14], 0.85%; in experiment [15], 1.29%; in experiment [16] it was 4.94%; in experiment [17], 2.41%; in [18], -1.43%. The inhibition in [19] was 0.17%; in experiment [20], -1.14%.
As to `O=C(Nc1ccc(Oc2ccc3[nH]c(NC(=O)c4ccccc4)nc3c2)cc1)Nc1cc(C(F)(F)F)ccc1F`, the inhibition in [1] was 5.89%; in [2] it was 2.91%; in experiment [3], 2.61%; in experiment [4], 3.26%; in experiment [5] it was 4.54%; in experiment [6], 5.74%. Moreover, the inhibition in experiment [7] was 10.6%; in experiment [8], 5.74%; in experiment [9], 8.42%; in experiment [10], 0.36%; in [11], -0.48%; in experiment [12], 5.49%. Besides, the inhibition in experiment [13] turned out to be 5.94%; in experiment [14] it was 2.09%; in [15] it was 2.3%; in [16], 2.23%; in experiment [17], 2.99%; in experiment [18], 3.8%. Also, the inhibition in experiment [19] was 4.86%.
On to `Cc1ccc(C(=O)NC(C)C)cc1-c1ccc(C(=O)NCC2CC2)cc1`, for which the inhibition in [1] is 1.81%; in experiment [2] it was -2.99%; in [3], -1.83%; in [4] it was -3.61%; in experiment [5], -1.09%; in experiment [6], -3.24%. Also, the inhibition in experiment [7] is -3.63%; in experiment [8] it was -4.19%; in [9] it was -4.98%; in experiment [10], 2.16%; in experiment [11], 1.12%; in [12], -1.5%. Also, the inhibition in experiment [13] was -0.84%; in [14] it was -1.39%; in experiment [15], -3.39%; in experiment [16], -3.81%; in experiment [17] it was -3.2%; in [18], -4.56%. Besides, the inhibition in [19] is -2.22%.
For the molecule `Cc1ccc(C(=O)NC2CCC2)cc1-c1ccc(C(=O)NCC2CC2)cc1`, the inhibition in [1] was found to be 3.8%; in [2], 2.81%; in experiment [3], 2.71%; in experiment [4], 5.5%; in experiment [5] it was 4.67%; in experiment [6] it was 3.29%. The inhibition is 1.77% in [7]; 1.04% in [8]; 1.53% in experiment [9]; -3.48% in [10]; -4.44% in experiment [11]; 6.1% in experiment [12]. Also, the inhibition in experiment [13] is 8.35%; in experiment [14] it was 2.22%; in experiment [15] it was 2.3%; in experiment [16], 3.41%; in experiment [17], 3.03%; in experiment [18], -0.72%. The inhibition is -2.79% in experiment [19] and 3.05% in [20].
For the molecule `CN(c1ccc(NC(=O)Nc2c(Cl)cccc2Cl)cc1)c1ccnc(Nc2cccc(CS(C)(=O)=O)c2)n1`, the inhibition stood at 73.4% in experiment [1]; 5.73% in experiment [2]; 5.34% in [3]; 21.2% in experiment [4]; 64.5% in [5]; 8.06% in experiment [6]. Further, the inhibition was 17.4% in experiment [7]; 8.37% in experiment [8]; 11.5% in experiment [9]; 0.39% in [10]; -3.71% in [11]; -0.06% in experiment [12]. Besides, the inhibition in experiment [13] was 2.17%; in experiment [14], 1.79%; in [15] it was 1.61%; in [16] it was 1.56%; in [17], 1.38%; in experiment [18], 4.31%. Further, the inhibition was 11.9% in experiment [19] and 7.14% in experiment [20].
